# Out of some 63,000 compounds screened, about 1,100 (1.7%) were called active. Rule as the data show it: active = cytotoxicity above about 50%; inactive = the rest. The entries come from a sample that favours actives as a whole. Measured potencies and affinities stand elsewhere.
# Test: HPDE-C7 pancreatic duct cell viability loss – fluorescence, HTS (AID 430);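 also: cells exposed to compound for 48 hours before viability readout; 0% = vehicle and 100% = reference cytotoxic drug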
# Conditions: HPDE-C7 pancreatic duct cells viability, at 10 µM, active compounds read high
row,SMILES,cytotoxicity
1,CC(=O)c1cccc(NC2c3ccccc3C(=O)N2Cc2ccc3c(c2)OCO3)c1 (centres undefined),11.4% (inactive)
2,Cc1ccc(S(=O)(=O)NCC(C)NS(=O)(=O)c2ccc(C)cc2)cc1 (centres undefined),-44.3% (inactive)
3,CCn1cnc2c1c(=O)n(CC(=O)Nc1cc(C)on1)c(=O)n2Cc1ccccc1,0% (inactive)
4,O=C(CCCCCN1C(=O)CCC1=O)Nc1ncn[nH]1,-2.1% (inactive)
5,CCn1c(=O)cc(OCC(=O)NCc2ccco2)c2ccccc21,5.8% (inactive)
6,O=C(c1ccccc1F)N1CCN(S(=O)(=O)c2ccc(S(=O)(=O)N3CCCCC3)cc2)CC1,-2.6% (inactive)
7,CCOC(=O)c1[nH]c2c(c1C)C(=O)CC(c1ccc(OC)c(OC)c1)C2 (centres undefined),-13.8% (inactive)
8,O=C(Nc1ccc2nc(-c3ccc(Br)o3)[nH]c2c1)c1cccs1,53.5% (active)
9,CCCCCCSC1=C(C#N)C(c2ccc(C)o2)CC(=O)N1 (centres undefined),-8% (inactive)
10,Cc1ccc(Nc2cc(C)nn2-c2nc(C)cc(=O)[nH]2)cc1,102% (active)
11,Cc1ccc2c(c1)[nH]c1c(N3CCN(Cc4ccccc4)CC3)ncnc12,82.2% (active)
12,COc1ccc(O)c(-c2cc(-c3cccs3)[nH]n2)c1,26.9% (inactive)
13,CC(OC(=O)C1CCCO1)C(=O)NC1CCCC1 (centres undefined),5.3% (inactive)
14,O=C(CN(C1CCCCC1)S(=O)(=O)c1ccc(Cl)cc1)NCc1ccncc1,-8.9% (inactive)
15,COC(=O)c1cc2ccsc2n1Cc1nc(-c2ccc(OC)cc2)oc1C,-7% (inactive)
16,COc1cccc(-n2ccnc2SCC(=O)Nc2cc(OC)ccc2OC)c1,-21% (inactive)
17,Nc1c(C(=O)NCCN2CCOCC2)c2nc3ccccc3nc2n1CCc1ccccc1,7.5% (inactive)
18,CC1CCN(S(=O)(=O)c2ccc(NC(=O)Cn3nnc(-c4ccccc4)n3)cc2)CC1,3.7% (inactive)
19,CC(C)NC(=O)Cn1c(SCC(=O)N2CCc3ccccc3C2)nc2ccccc21,129% (active)
20,COC(=O)c1c(NC(=O)c2ccc(Br)o2)sc(C)c1C,11% (inactive)
21,COc1cccc2sc(NC(=O)c3ccc(S(=O)(=O)N4CCOCC4)cc3)nc12,2.8% (inactive)
22,Cc1noc(C)c1CSc1nc2ccccc2nc1NS(=O)(=O)c1ccc(Cl)cc1,81.1% (active)
23,CCn1c2ccccc2c2cc(NC(=O)c3ccco3)ccc21,57.2% (active)
24,CC(C)[C@H](NC(=O)OC(C)(C)C)c1nnc(S(=O)(=O)Cc2c(F)cccc2Cl)o1,-7.3% (inactive)
25,CS(=O)(=O)N1CCc2cc(C(=O)O)ccc21,-2.9% (inactive)
26,CCn1c2ccccc2c2cc(N)ccc21,15.8% (inactive)
27,Cc1ccc2cc3c(N)c(C(=O)N4CCOCC4)sc3nc2c1,-0.1% (inactive)
28,CCNC(=O)N1c2ccc(OC)cc2C(C)=CC1(C)C,3.2% (inactive)
29,Cc1ccc(-c2noc(CCC(=O)NCCCN3CCN(c4cccc(Cl)c4)CC3)n2)cc1,-6.5% (inactive)
